Assay [1] is described as follows: TOX21_p53_BLA_p2_viability: Viability Assessment in the Tox21 HCT-116 p53 Agonism Beta-lactamase Assay, Phase 2 (AID 2283591).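 Note: compound exposure lasted 16 h at 37 °C; actives lower the ATP signal meaning cytotoxicity.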 The gist of the method: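 HCT-116 p53-bla cells (4000/well) rested 5 h at 37C, then received compounds in DMSO (217-fold dilution) for 16 h at 37C, 5% CO2. After the CCF4 read, CellTiter-Glo was added; ATP luminescence was read after 30 min at room temperature.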

Assay [2] addresses Cellular tumor antigen p53 (Homo sapiens) (UniProt P04637). Nature of the assay: TOX21_p53_BLA_p2_ratio: Tox21 HCT-116 p53 Agonism Beta-lactamase Assay, Ratio, Phase 2 (AID 2283592). The gist of the method:
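Plated HCT116 p53-bla cells (4000/well) received compound after 5 h, then 16 h at 37C/5% CO2. CCF4-AM added, 2 h RT. Ratio of 460 to 530 nm emission taken as the p53 reporter signal.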

The nature of assay [3]: TOX21_p53_BLA_p3_viability: Viability Assessment in the Tox21 HCT-116 p53 Agonism Beta-lactamase Assay, Phase 3 (AID 2283593).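 Note: cells exposed to compound for 16 h before reading.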 An outline of the steps: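 HCT-116 cells (4000/well) rested 5 h at 37C, then got DMSO compounds by pin tool (217-fold dilution) for 16 h at 37C, 5% CO2. After the bla read, CellTiter-Glo was added and luminescence read at 30 min, room temperature.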

Assay [4] has as its target Cellular tumor antigen p53 (Homo sapiens) (UniProt P04637). The assay is described as follows: TOX21_p53_BLA_p3_ratio: Tox21 HCT-116 p53 Agonism Beta-lactamase Assay, Ratio, Phase 3 (AID 2283596). The gist of the method: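 Cells were seeded at 4000/well, rested 5 h at 37C, then dosed with DMSO compound solutions (217-fold dilution) for 16 h. CCF4-AM substrate was loaded for 2 h at room temperature, and the 460/530 nm emission ratio was fitted for gain of signal versus DMSO.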

Assay [5] in a line: TOX21_p53_BLA_p4_viability: Viability Assessment in the Tox21 HCT-116 p53 Agonism Beta-lactamase Assay, Phase 4 (AID 2283597).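 Note: hits lower the luminescence signal meaning cytotoxicity.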 The gist of the method:
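Readout: ATP luminescence (CellTiter-Glo), measured 30 min after reagent addition at RT. The reagent followed a 2 h CCF4-AM incubation, and the cells had been exposed to compound for 16 h at 37C.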

The target of assay [6] is Cellular tumor antigen p53 (Homo sapiens) (UniProt P04637). The assay is described as follows: TOX21_p53_BLA_p5_ratio: Tox21 HCT-116 p53 Agonism Beta-lactamase Assay, Ratio, Phase 5 (AID 2283599). An outline of the steps: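 HCT-116 cells carrying a p53-inducible beta-lactamase reporter were seeded at 4000 cells/well and dosed after 5 h with compound in DMSO (217-fold dilution). After 16 h at 37C, CCF4-AM substrate was added for 2 h, and the 460/530 nm emission ratio was scored as gain-of-signal versus DMSO.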

The nature of assay [7]: TOX21_p53_BLA_p5_viability: Viability Assessment in the Tox21 HCT-116 p53 Agonism Beta-lactamase Assay, Phase 5 (AID 2283600). An outline of the steps: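 Workflow: seed 4000 cells per well, wait 5 h, add compounds (DMSO, 217-fold dilution), incubate 16 h, load CCF4-AM 2 h, add CellTiter-Glo, read luminescence after 30 min.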
In assay [8] the target is Cellular tumor antigen p53 (Homo sapiens) (UniProt P04637). Nature of the assay: TOX21_p53_BLA_p4_ratio: Tox21 HCT-116 p53 Agonism Beta-lactamase Assay, Ratio, Phase 4 (AID 2283601). The gist of the method: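 HCT116 cells carrying an inducible beta-lactamase reporter were plated at 4000 cells/well, rested 5 h, then exposed to compounds in DMSO (217-fold dilution) for 16 h at 37C. CCF4-AM substrate was loaded 2 h at room temperature; 460/530 nm emission ratio scored gain-of-signal versus DMSO.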

Each structure is given as a SMILES string. Records with an inconclusive call do not appear. Calls of active or inactive are those of the source. Rule for the calls: active = hit-call score of the fitted dose curve at least 0.9, where 1 is the maximum; inconclusive = response in the unintended direction; inactive = score below 0.9.

Data on 19 molecules can be found in PubChem BioAssay (EPA / NIEHS).

Sequence of Cellular tumor antigen p53 (Homo sapiens) (P04637 whole entry, looked up): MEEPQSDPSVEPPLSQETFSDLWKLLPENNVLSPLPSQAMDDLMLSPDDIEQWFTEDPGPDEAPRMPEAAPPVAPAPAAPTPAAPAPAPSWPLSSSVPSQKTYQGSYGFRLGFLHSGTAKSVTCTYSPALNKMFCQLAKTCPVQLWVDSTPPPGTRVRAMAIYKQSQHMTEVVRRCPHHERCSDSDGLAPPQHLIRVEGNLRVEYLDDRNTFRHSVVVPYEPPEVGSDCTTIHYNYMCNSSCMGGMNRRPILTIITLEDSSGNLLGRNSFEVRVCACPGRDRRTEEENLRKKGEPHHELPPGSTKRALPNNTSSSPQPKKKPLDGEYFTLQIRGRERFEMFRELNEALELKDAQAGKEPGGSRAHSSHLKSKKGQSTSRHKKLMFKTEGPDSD

In general, AC50 refers to the concentration at which the activity in the assay is half-maximal. For the molecule `NC1(c2ccc(-c3nc4ccn5c(=O)[nH]nc5c4cc3-c3ccccc3)cc2)CCC1`, the molecule was classed as inactive in assay [1], in assay [2], in assay [3], in assay [4], in assay [6] and in assay [7]. For the same molecule, the result in assay [8] was inactive. In assay [5], the AC50 is 8.62 µM (active).

Take `CC(C)OC(=O)CCCCC(=O)OC(C)C`: the molecule was called inactive in assay [1], in assay [3], in assay [4], in assay [5] and in assay [7]. The AC50 is 60.5 µM (active) in assay [2], 71.9 µM (active) in assay [6] and 69 µM (active) in assay [8].

Consider `Cc1c(-c2ccccc2)oc2c(C(=O)OCCN3CCCCC3)cccc2c1=O`, for which the outcome in assay [1], in assay [2], in assay [3], in assay [4], in assay [5] and in assay [6] was inactive. Also, the result in assay [7] and in assay [8] was inactive.

Regarding `C=CC(=O)O`, the molecule was classed as inactive in assay [1], in assay [2], in assay [3], in assay [4], in assay [5] and in assay [6]. Also, the molecule was called inactive in assay [7] and in assay [8].

As to `CC[C@@H](C(=O)[C@@H](C)[C@@H](O)[C@H](C)CCc1ccc(C)c(O)c1C(=O)O)[C@H]1O[C@](CC)([C@H]2CC[C@](O)(CC)[C@H](C)O2)C[C@@H]1C`, the AC50 in assay [1] was 23 µM (active); in assay [2] it was 17.2 µM (active); in assay [3], 23 µM (active); in assay [4], 30.3 µM (active); in assay [5], 31.1 µM (active); in assay [6], 36.2 µM (active). Also, the AC50 was 31.4 µM (active) in assay [7] and 14.6 µM (active) in assay [8].

Consider `CS(=O)(=O)Nc1ccc([N+](=O)[O-])cc1Oc1ccccc1`, for which the molecule was called inactive in assay [1], in assay [2], in assay [3], in assay [4], in assay [5] and in assay [6]. For the same molecule, the outcome in assay [7] and in assay [8] was inactive.

Consider `CC(=O)O[C@H]1CC[C@@]2(C)C(=CC[C@H]3[C@@H]4CC[C@H](C(C)=O)[C@@]4(C)CC[C@@H]32)C1`, for which the outcome in assay [1], in assay [2], in assay [3], in assay [4], in assay [5] and in assay [6] was inactive. Moreover, the call in assay [7] and in assay [8] was inactive.

For `COc1nc(N)nc2c1ncn2[C@@H]1O[C@H](CO)[C@@H](O)[C@@H]1O`, the call in assay [1], in assay [2], in assay [3], in assay [4], in assay [5] and in assay [6] was inactive. For the same molecule, the molecule was called inactive in assay [7] and in assay [8].

As to `CCc1c2c(nc3ccc(OC(=O)N4CCC(N5CCCCC5)CC4)cc13)-c1cc3c(c(=O)n1C2)COC(=O)[C@]3(O)CC`, the call in assay [1], in assay [3], in assay [5] and in assay [7] was inactive. Further, the half-maximal activity concentration (AC50) was 5.56 µM (active) in assay [2], 5.37 µM (active) in assay [4], 7.41 µM (active) in assay [6] and 11.3 µM (active) in assay [8].

Take `Oc1c(Br)cc(Br)c2cccnc12`: the outcome in assay [1], in assay [3], in assay [4], in assay [6], in assay [7] and in assay [8] was inactive. The results for the concentration at half-maximal activity (AC50) in assay [2] and in assay [5] were 5.02 µM (active) and 7.62 µM (active), respectively.

As for `N[C@@H](COP(=O)(O)O)C(=O)O`, the result in assay [1], in assay [2], in assay [3], in assay [4], in assay [5] and in assay [6] was inactive. In addition, the call in assay [7] and in assay [8] was inactive.

`CCCCCCCCS(=O)C(C)Cc1ccc2c(c1)OCO2` (configuration not stated): the AC50 was 78.9 µM (active) in assay [1]; 39.3 µM (active) in assay [2]; 90.9 µM (active) in assay [4]; 74.7 µM (active) in assay [5]; 86.8 µM (active) in assay [6]; 58.2 µM (active) in assay [7]. Moreover, the concentration at half-maximal activity (AC50) in assay [8] was 88.7 µM (active). Besides, in assay [3], the molecule was classed as inactive.

`O=C(O)CCC(=O)C(=O)O`: the molecule was classed as inactive in assay [1], in assay [2], in assay [3], in assay [4], in assay [5] and in assay [6]. Further, the outcome in assay [7] and in assay [8] was inactive.

`CCN(CC)CCCC(C)Nc1c2ccc(Cl)cc2nc2ccc(OC)cc12` (configuration not stated): the call in assay [1], in assay [3], in assay [5] and in assay [7] was inactive. The AC50 was 25.8 µM (active) in assay [2], 23.7 µM (active) in assay [4], 38.7 µM (active) in assay [6] and 35.1 µM (active) in assay [8].

For `CCCCCCCCCCCCCCCCC(C(=O)O)C(O)(CC(=O)O)C(=O)O` (configuration not stated), the result in assay [1], in assay [2], in assay [5] and in assay [8] was inactive. The AC50 in assay [3] was 42.3 µM (active); in assay [4] it was 41.2 µM (active); in assay [6], 38.7 µM (active); in assay [7], 34.3 µM (active).

Turning to `Cc1cc(N)c2ccccc2[n+]1CCCCCCCCCC[n+]1c(C)cc(N)c2ccccc21`, the result in assay [1], in assay [2], in assay [3], in assay [4], in assay [5] and in assay [6] was inactive. For the same molecule, the molecule was called inactive in assay [7] and in assay [8].

Regarding `CN(C)CCN(C)CCN(C)C`, the outcome in assay [1], in assay [2], in assay [3], in assay [4], in assay [5] and in assay [6] was inactive. Besides, the result in assay [7] and in assay [8] was inactive.

For `CCCCC(CC)CN1CN(CC(CC)CCCC)CC(C)(N)C1` (configuration not stated), the molecule was called inactive in assay [1], in assay [2], in assay [3], in assay [4], in assay [5] and in assay [6]. In addition, the molecule was called inactive in assay [7] and in assay [8].

As to `CCCCCCCC/C=C\CCCCCCCC(=O)N(CCO)CCO`, the call in assay [1], in assay [2], in assay [3], in assay [4], in assay [5] and in assay [6] was inactive. Also, the call in assay [7] and in assay [8] was inactive.
